From PubChem BioAssay (Tox21)
Where “and” joins values, the source holds several entries; their conditions need not be identical. Equal values may be shown once. Results filed as inconclusive are left out. A call without a number means that no potency is given here. Where a structure was tested more than once in an assay, its records may differ in their call. Calls of active or inactive are those of the source. Calls follow the shape of the dose curve; as a rule, active = well fitted cell-killing curve with a large enough effect in the repeat runs; inconclusive = weak or mixed curves, or effect the other way; inactive = flat fitted curve, though single readings scatter.

assay: qHTS RealTime-Glo MT Cell Viability Assay in HEK293 cells - 32 hour (AID 1224868); conditions: RealTime-Glo luminescence; series mostly up to 76.8 µM; activity change, negative = cytotoxic: at the top concentration; also: nearly all actives have a fitted effect of over 50% in size; as to activity change, negative = cytotoxic: top concentration of the series differs between compounds
Source text: National Center for Advancing Translational Sciences [NCATS]
NIH Chemical Genomics Center [NCGC]
U.S. Environmental Protection Agency [EPA]
National Institutes of Environmental Health Sciences [NIEHS]
National Toxicology Program [NTP]
U.S. Food and Drug Administration [FDA]
Measure of cell viability is critical in the cell-base assay. Analysis of cell viability is necessary for the characterization of cell responses to cytotoxic drugs and environmental stress. A RealTime-Glo MT Cell Viability Assay to monitor cell viability in real time of continues cell culture during 40 hours of compound treatment was used to screen Tox21 10K library compounds in Hek293 cells. The RealTime-Glo MT Cell Viability Assay is a nonlytic, homogeneous, bioluminescent method to measure cell viability in real time using a simple, plate-based method. The assay involves adding NanoLuc luciferase and a cell-permeant prosubstrate to cells in culture. Viable cells reduce the proprietary prosubstrate to generate a substrate for NanoLuc luciferase. This substrate diffuses from cells into the surrounding culture medium, where it is rapidly used by the NanoLuc Enzyme to produce a luminescent signal. The signal correlates with the number of viable cells, making the assay well suited for cytotoxicity studies.
Tox21 Assay Protocol Summary:
The mixture of Hek293 cell suspension and reagents were dispensed at 600cells/6 ul/well in 1536-well tissue culture treated black solid bottom plates using a Multidrop dispenser. After the assay plates were incubated at a 37 C/5% CO2 incubator for 5 hours, 23 nL of compounds dissolved in DMSO, positive and negative controls was transferred to the assay plate by a pintool work station. The plates were incubated at 37 C for 40 hours. The luminescence intensity were measured at 0h, 8h, 16h, 24h, 32h and 40h time points using ViewLux plate reader during compound treatment.
Potency is read from the fitted curve at half-maximal effect.

| SMILES | Potency | activity change, negative = cytotoxic |
| --- | --- | --- |
| CC(=O)OC/C=C(\C)CCC=C(C)C | inactive |  |
| O=Cc1ccc(CO)o1 | inactive |  |
| O=C(Cl)c1ccc(C(=O)Cl)cc1 | inactive |  |
| CCCOCC(C)O (stereo not given) | inactive |  |
| COc1c(Cl)ccc(Cl)c1C(=O)O | inactive |  |
| O=[N+]([O-])c1ccccc1C(F)(F)F | inactive |  |
| Cc1cc(C)cc(O)c1 | inactive |  |
| CCc1cccc(CC)c1N | inactive |  |
| OC[C@H]1O[C@@H](Oc2ccc(O)cc2)[C@H](O)[C@@H](O)[C@@H]1O | inactive |  |
| CN1CCCC1=O | inactive |  |
| CCn1cc(C(=O)O)c(=O)c2cc3c(cc21)OCO3 | inactive |  |
| O=C1O[C@H]([C@H](O)CO)C(O)=C1O | inactive |  |
| Cc1cc(C)c(O)c(C)c1 | inactive |  |
| CCCCCCCC(=O)O | inactive |  |
| CCc1cccc(O)c1 | inactive |  |
| Cc1cc(CC(=O)O)n(C)c1C(=O)c1ccc(Cl)cc1 | inactive |  |
| CN1Cc2c(N)cccc2C(c2ccccc2)C1 (stereo not given) | inactive |  |
| N#CCC(=O)O | inactive |  |
| OC1CCCCC1 | inactive |  |
| N[C@@H](Cc1cc(I)c(Oc2ccc(O)c(I)c2)c(I)c1)C(=O)O | inactive |  |

| SMILES | Potency | activity change, negative = cytotoxic |
| --- | --- | --- |
| Nc1nc(N)c2nc(-c3ccccc3)c(N)nc2n1 |  | -22.6% [at 35.3 µM] (inactive) |
| OCc1ccc(Cl)cc1Cl | inactive |  |
| COc1cc(NC(=O)CC(C)=O)c(OC)cc1Cl | inactive and 11 µM (active) |  |
| OCC(CO)(CO)CO | inactive |  |
| CCN(CC)CCNC(=O)c1ccc(N)cc1 | inactive |  |
| CCCCC(=O)O | inactive |  |
| OCC(O)CS (stereo not given) | inactive |  |
| COCN(COC)c1nc(N(COC)COC)nc(N(COC)COC)n1 | inactive |  |
| c1cnc2c(c1)ccc1cccnc12 | 3.5 µM (active) and 7.76 µM (active) |  |
| CCCCCCCCCCCCCC(=O)O | inactive |  |
| CCCCC(CC)COC(=O)c1ccc(C(=O)OCC(CC)CCCC)cc1 (stereo not given) | inactive |  |
| COc1ccc2cc3[n+](cc2c1OC)CCc1cc2c(cc1-3)OCO2 | 4.93 µM (active) and 10.7 µM (active) |  |
| CS(=O)(=O)c1ccc(Cl)cc1 | inactive |  |
| Cc1ccccc1C=O | inactive |  |
| CC(=O)CC(=O)N(C)C | inactive |  |
| Cc1ncc(CO)c(CO)c1O | inactive |  |
| CCCN(CCC)C(=O)SCC | inactive |  |
| CCCCCCCCO | inactive |  |
| CC/C=C(\C(=O)N[C@@H]1C(=O)N2C(C(=O)OCOC(=O)C(C)(C)C)=C(COC(N)=O)CS[C@H]12)c1csc(N)n1 | inactive |  |
| C=C(CC(=O)O)C(=O)O | inactive |  |
